Each structure is given as a SMILES string. Screen size: about 69,000 compounds; about 8,600 (12%) showed an effect of 50% or more. The sample holds strong results, similar compounds and a random draw of the others, so the mix is not that of the screen.

This test relates to Plasmodium berghei. Briefly: Screen against P. berghei liver stage (PbLuc), transformed with Luciferase, at 10uM. As to conditions: tested at 10 uM. The test is classed as functional, HepG2.
`O=C(c1c[nH]c(=O)[nH]c1=O)N1CCCC(c2nccn2CC2CCC2)C1` (configuration not stated): the INHIBITION was 22%.

`COc1ccc(CN2CC[C@H]3[C@H]2CCN3C(=O)c2cnn(C)c2)cc1`: the INHIBITION is 39.8%.

As for `CSCCC(Nc1nc(C)cc(C)n1)C(=O)NCC1CCOCC1` (configuration not stated), the INHIBITION was 25.2%.

Turning to `Cn1cc(CC2CCN(C(=O)NCc3cn4ccsc4n3)C2)cn1` (configuration not stated), the INHIBITION is listed as 19.7%.

For `O=C(Cc1ccsc1)N1CCCC(c2n[nH]c3ncccc23)C1` (configuration not stated), the INHIBITION is recorded as 67.7%.

As to `COc1ccc2c(C)c(C(=O)NC3CCOCC3)oc2c1`, the INHIBITION came out at -104%.

Turning to `O=C(NCCc1coc(-c2ccc(F)cc2)n1)NC1CC1`, the INHIBITION turned out to be 0.914%.

In the case of `CCC(NC1CSCCSC1)c1ccc(S(C)(=O)=O)cc1` (configuration not stated), the INHIBITION is given as 29.4%.

Regarding `O=C(NC1CCN(c2cccc(OC(F)(F)F)c2)C1=O)C1CCC1` (configuration not stated), the INHIBITION is 34.6%.

Regarding `CN(Cc1ccc(-n2cccn2)cc1)c1cc(N)nc(N)n1`, the INHIBITION came to 82.2%.

With `Fc1ccccc1CN1CCC(c2noc(-c3ccccn3)n2)CC1`, the INHIBITION was -23.4%.

Take `CC(C)C(=O)N1CCC(n2nc(-c3ccco3)ccc2=O)CC1`: the INHIBITION was 61.7%.

`Cc1cc(NCc2ccco2)nc2[nH]nc(N)c12`: the INHIBITION came out at 61%.

In the case of `COc1ccc2c(C)c(C(=O)NC3CCCOC3)oc2c1` (configuration not stated), the INHIBITION was determined as 60.9%.

As to `Cn1nccc1-c1nc2c(cc1C(=O)O)CCN(CC1CC1)CC2`, the INHIBITION was -10.3%.

As to `O=C1COc2ccc(C(=O)NS(=O)(=O)c3cc(F)ccc3F)cc2N1`, the INHIBITION was 33.3%.

Take `CC(=O)c1c(F)cccc1N1CCC(Cc2cccnc2)CC1`: the INHIBITION is reported as 83.4%.

With `Cn1cncc1-c1nnc([C@H]2CCN(C3CCOCC3)C2)o1`, the INHIBITION is listed as 4.61%.

Consider `CCn1nc2c(cc1=O)CN(CCOc1ccccc1C#N)CC2`, for which the INHIBITION is listed as 2.4%.

For the molecule `CNC(=O)Cc1ccc(-n2ccnc2-c2ccc(C(=O)O)s2)cc1`, the INHIBITION came out at 51.2%.

As for `CCN1CC(=O)NCC12CCN(C(=O)c1ccco1)C2` (configuration not stated), the INHIBITION is reported as 1.34%.

Turning to `CCN1CCNC(=O)C12CCN(C(=O)c1ccccn1)CC2`, the INHIBITION is listed as -5.25%.

With `O=C(c1c[nH]c(=O)[nH]c1=O)N1CCCC(c2cnccn2)C1` (configuration not stated), the INHIBITION was 53%.

Consider `COc1cccc2c(=O)n(Cc3ccnc(C)c3)cnc12`, for which the INHIBITION is recorded as 17.5%.

Regarding `CCS(=O)(=O)N1CC[C@H](OC)[C@@H]1Cc1ccncc1`, the INHIBITION is recorded as 28.4%.

`Cc1c(-c2ccccc2)ncn1CC(c1cccnc1)N1CCOCC1` (configuration not stated): the INHIBITION amounted to 37.2%.

Consider `CC(C)c1ccc(C2CC(=O)Nc3c2cnn3C)cc1` (configuration not stated), for which the INHIBITION is 14.7%.

Take `NC(=O)CN1CCCN(C(=O)CCOc2ccccc2Cl)CC1`: the INHIBITION was 29.7%.

On to `CCn1cc(CN2CCCN(C(=O)c3ccoc3C)CC2)cn1`, for which the INHIBITION is -19.9%.

As for `Cc1noc(C2CN(S(=O)(=O)C3CC3)Cc3ccnn3C2)n1` (configuration not stated), the INHIBITION is given as 34.6%.

In the case of `O=C(NCc1ccco1)[C@H]1CC[C@@H]2[C@@H](CCN2C2CCC2)O1`, the INHIBITION was 27.6%.

For the molecule `CC(=O)N1CCN(Cc2coc(-c3cccc(F)c3)n2)CC1`, the INHIBITION is recorded as -14.7%.

For `O=C(COC1CCCC1)NCc1ccc(O)c(F)c1`, the INHIBITION is -16.4%.

Regarding `CC1COCCN1C(=O)Nc1cnc2c(cnn2C(C)C)c1` (configuration not stated), the INHIBITION was -27.9%.

Regarding `N#Cc1cc2c(=O)n(CC(O)Cc3ccccc3)ccc2[nH]c1=O` (configuration not stated), the INHIBITION was 25.9%.

As for `O=C(NCc1cccnc1N1CCCCC1)c1cccs1`, the INHIBITION was 7.12%.

Turning to `Cc1ccc(-c2noc(CN3CCCC(Cn4cncn4)C3)n2)cc1` (configuration not stated), the INHIBITION was 48.2%.

For the molecule `Cc1cccc(OCCNC(=O)CN2CCCC2c2noc(C)n2)c1` (configuration not stated), the INHIBITION is given as 6.905%.

As for `Cc1cnc(N2CCN3C[C@H](OCc4cccc(C)n4)C[C@H]3C2)nc1`, the INHIBITION was determined as 42.3%.

Consider `Cc1ccc(CN2Cc3c(cnn3C)C(COCC3CC3)C2)s1` (configuration not stated), for which the INHIBITION stood at 65.6%.

Consider `CC(C)c1nc(-c2cc(C(=O)N3CCN(C)CC3)c3ccccn23)cs1`, for which the INHIBITION turned out to be 10.5%.

Take `CC(C)n1cc(CN2CCCN(C(=O)C3(C)CCOCC3)CC2)cn1`: the INHIBITION is 54.5%.

In the case of `NC(=O)c1cnn2c(C3CCN(CCO)CC3)ccnc12`, the INHIBITION was 14.55%.

Take `Cc1cc(C)cc(N2CCN(C(=O)CCN3C[C@H]4CC[C@@H]3C4)CC2=O)c1`: the INHIBITION is 22.1%.

As to `O=C1[C@H]2CN(C3CCOCC3)C[C@H]2CN1Cc1cccc(F)c1`, the INHIBITION is given as 1.48%.

For `CN(C)c1cc(C(=O)N2CCN(c3cc(C#N)ccn3)CC2)ccn1`, the INHIBITION stood at -8.95%.

For the molecule `CC(C)n1nc(CNc2ncccn2)c2c1CN(C)CC2`, the INHIBITION came out at -3.77%.

On to `N#Cc1cccc(C(=O)NS(=O)(=O)c2ccc(C#N)c(Cl)c2)c1`, for which the INHIBITION turned out to be 50.7%.

Turning to `CCc1nc(CNC2CCN(c3ccc(OC)cc3)CC2)cs1`, the INHIBITION worked out at 34%.

`c1ccc(CCN2CCn3cc(Cn4cccn4)nc3C2)cc1`: the INHIBITION is 24.9%.

Consider `CCCNC(=O)NCc1ccccc1NS(=O)(=O)c1ccccc1`, for which the INHIBITION was -24.7%.

On to `COCC(=O)NCc1cc2n(n1)CCCN(Cc1ccccc1SC)C2`, for which the INHIBITION is on record as -46.2%.

(Values after ChEMBL document CHEMBL4513216, “Probing the Open Global Health Chemical Diversity Library for Multistage-Active Starting Points for Next-Generation Antimalarials” (ACS Infect Dis, 2020).)
